Consider 40 compounds from PubChem BioAssay (NCI).

Molecules are shown by their SMILES. “And” between values parts separate entries of the source, which are not always exact repeats. Equal entries are not always repeated. This is part of a sample that, as a whole, favours compounds with a hit. Of some 83,000 tested, about 20% had one in any assay.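 Negative percent growth values reflect cell death: -40 means 40% of the cells present at the start died, and -100 means all died.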 The source made the active and inactive calls. Rule for the calls: active = growth percent below 10; inactive = the rest.

The subject of the test is MDA-MB-468 breast. The test can be described thus: NCI-60 one-dose screen, 48 h (100 = growth as untreated, 0 = no growth, -100 = all killed). The settings on record: 10 µM unless noted.
In the case of `COc1ccccc1/C=C1\Oc2cc(OCCN3CCCC3)ccc2C1=O`, the growth is 56.3% (inactive).

Regarding `COc1ccc(-c2cc(-c3ccc(Cl)cc3)c(C#N)c(=O)n2CCCCC(=O)NO)cc1`, the growth was 72.6% (inactive).

With `O=S(=O)(c1ccccc1)n1cc2c(c1)-c1nc(Nc3ncccn3)sc1CC2`, the growth was 46.3% (inactive).

On to `Cn1ccc(=O)nc1`, for which the growth is 71.1% (inactive).

On to `C=CCCCCCCCCCOC(C)=O`, for which the growth was 105% (inactive).

In the case of `O=C(O)c1ccccc1NCc1ccco1`, the growth was 95% (inactive).

On to `CC1(C)Cc2c(cn(Cc3ccccc3)c2-c2ccccc2)-c2oncc21`, for which the growth is 88.5% (inactive).

For the compound `CCOC(=O)C(C)(c1ccccc1)c1ccccc1`, the growth was 109% (inactive).

In the case of `CCOC1(OCC)OC(c2ccccc2)=C(C#N)C(/C=C\c2ccccc2)C1(OCC)OCC` (stereo not given), the growth is 56.7% (inactive).

As to `COc1ccc(-c2cc(=O)oc3ccc(Cl)cc23)cc1F`, the growth was 26.5% (inactive).

Take `Cc1[nH]c2ccccc2c1C1=CC(=O)C=CC1=O`: the growth was 72% (inactive).

Take `Cc1cnc(N)nc1OCCNC(=O)c1cccc(-c2ccc(S(=O)(=O)Nc3ccc4c(c3)N(C(=O)C3CC3)CCC4)cc2)c1`: the growth is 36.8% (inactive).

For `Cc1cc(Cl)nc(NCc2cc(Nc3ccnc4cc(Cl)ccc34)ccc2F)n1`, the growth is 11.4% (inactive).

For the compound `COc1ccc([N+](=O)[O-])c(/C=C/C(=O)c2ccccn2)c1`, the growth was 74.4% (inactive).

As for `CC(C)c1ccc(NC(=O)Cc2ccc(Nc3ncnc4cc(-c5cnn(CCN(C)C)c5)ccc34)cc2)cc1`, the growth was -86.9% [30 µM] (active).

Consider `COc1cc(Cl)cc(-c2nn(C(=O)NCCN3CCOCC3)cc2-c2ccncc2)c1`, for which the growth was 27.6% (inactive).

Take `COC(=O)c1cc(Cl)cc([N+](=O)[O-])c1O`: the growth is 95.3% (inactive).

As for `NC(=O)NN=C(C1CC1)C1CC1`, the growth is 119% (inactive).

With `CN(C)CCCN(Cc1ccccc1O)C(=S)Nc1ccc(Cl)cc1`, the growth is 89.6% (inactive).

As for `O=C(NCC(c1ccsc1)N1CCCCCC1)c1ccc(C(F)(F)F)cc1` (stereo not given), the growth is 95.3% (inactive).

With `CN(C)c1ccc2nc3ccc(=O)cc-3sc2c1`, the growth was 15% (inactive) and 29.5% (inactive).

In the case of `CN1CCN(c2ccc(NC(=O)Nc3ccc4c(ccn4-c4cccc(C(N)=O)n4)c3)cc2C(F)(F)F)CC1`, the growth was 42.8% (inactive).

Regarding `CCOC(=O)c1sc(NC(=O)CN2CCC(Cc3ccccc3)CC2)nc1C`, the growth was 98.5% (inactive).

On to `Nc1c(C(=O)Nc2ccc(C(F)(F)F)cc2)sc2nc(-c3cnccn3)cc(-c3cccs3)c12`, for which the growth is 69.9% (inactive).

On to `O=C(N/N=C\c1cc(Cl)ccc1[N+](=O)[O-])c1ccco1`, for which the growth was 58.5% (inactive).

In the case of `CCCCCCCCNc1ncnc2c1ncn2Cc1nnc2c3ccccc3c(Cl)nn12`, the growth was 40.6% (inactive).

On to `C[C@@H]1OCC2(CCN(c3cnc(C(=O)Nc4cc(F)cc5cccnc45)cn3)CC2)[C@@H]1N`, for which the growth was 1.07% (active).

Consider `CCN(CC)CCOc1ccc(/C(=C(\C)c2ccc(Cl)cc2)c2ccc(Cl)cc2)cc1`, for which the growth is 70.6% (inactive).

`CCc1ccc(C(=O)/C=C/C23c4ccccc4C(c4ccccc42)C2C(=O)NC(=O)C23)cc1` (stereo not given): the growth is -15.9% (active).

Turning to `CCN(CC)S(=O)(=O)c1ccc(OC)c(NC(=O)c2[nH]c(C)c3c2CCCCC3=O)c1`, the growth is 10.7% (inactive).

For the compound `Cc1ccc(-c2noc(C)n2)cc1`, the growth is 101% (inactive).

Consider `Cn1c(SCC(=O)c2ccc(F)cc2)nc2ccccc2c1=O`, for which the growth is 79.4% (inactive).

Consider `C=CC(=O)Nc1cccc(Nc2nc(Nc3ccc(N4CCN(C(C)=O)CC4)cc3OC)ncc2C(F)(F)F)c1`, for which the growth was -48.8% (active).

In the case of `O=C1NC(=S)NC(=O)C1=Cc1cccc(C=C2C(=O)NC(=S)NC2=O)c1`, the growth was 103% (inactive).

Regarding `COc1cc(C(=O)CCCl)ccc1O`, the growth is 94.7% (inactive).

As to `CCN1C(=O)N(CC)C2C1NN=c1s/c(=C\c3ccc(Br)cc3)c(=O)n12` (stereo not given), the growth is 7.21% (active).

As to `NC(=NCCCCCCN=C(N)/N=C(\N)Nc1ccc(Cl)cc1)/N=C(\N)Nc1ccc(Cl)cc1`, the growth was -69% (active).

Consider `O=C(Nc1ccccc1Cl)c1c[nH]c(=O)c(-c2ccc(N3CCCOC4(CC4)C3)cc2)c1`, for which the growth is 9.39% (active).

`COc1ccc2c(c1)/C(=C1/S/C(=N/c3nnc(C)s3)NC1=O)C(=O)N2Cc1ccc(Br)cc1`: the growth was 25.8% (inactive).

Turning to `CCOC(=O)c1c(C(=O)c2cn(C)c3ccc(Br)cc23)c(-c2cn(C)c3ccc(Br)cc23)n(NC(=O)OC(C)(C)C)c1C`, the growth was 41.5% [100 µM] (inactive).
